# Results filed as inconclusive are left out. Entries that show only a call come without a potency. Calls of active or inactive are those of the source. The call rests on the fitted dose curve; in most records, active means well fitted curve in the direction sought with a large enough effect; inconclusive means small, poorly fitted or top-dose-only effect, or another doubt; inactive means no such curve, though single readings can be large; an effect the other way counts as inactive or inconclusive.
# Biological target: Thioredoxin reductase 1, cytoplasmic (Rattus norvegicus) (UniProt O89049)
# Sequence (O89049 whole entry, looked up): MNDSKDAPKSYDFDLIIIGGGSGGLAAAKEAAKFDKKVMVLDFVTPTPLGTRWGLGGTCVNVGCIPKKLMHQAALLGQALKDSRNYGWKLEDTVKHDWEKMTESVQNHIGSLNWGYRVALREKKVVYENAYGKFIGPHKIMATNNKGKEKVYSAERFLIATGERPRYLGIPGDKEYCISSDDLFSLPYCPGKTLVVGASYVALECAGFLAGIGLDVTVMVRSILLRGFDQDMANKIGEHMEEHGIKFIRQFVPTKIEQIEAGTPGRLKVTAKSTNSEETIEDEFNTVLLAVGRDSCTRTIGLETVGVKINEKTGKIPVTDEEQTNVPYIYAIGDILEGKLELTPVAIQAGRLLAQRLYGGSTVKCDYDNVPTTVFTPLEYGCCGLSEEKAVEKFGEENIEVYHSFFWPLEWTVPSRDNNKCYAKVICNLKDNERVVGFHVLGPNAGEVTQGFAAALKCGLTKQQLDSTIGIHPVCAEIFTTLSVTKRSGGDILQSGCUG
# Experiment: qHTS Assay for Substrates of Mammalian Selenoprotein Thioredoxin Reductase 1 (TrxR1) (AID 488772);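 further: NADPH fluorescence in the first read after selenite addition and not the 8 min delta; a drop in NADPH fluorescence below the no-compound background marks a TrxR1 substrate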
# Conditions: purified TrxR1, NADPH consumption substrate assay; series mostly up to 57.1 µM
# How it was run: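 Quantitative HTS in Tris-HCl buffer at pH 7.5 with EDTA and Tween-20, using rat TrxR1, 400 uM NADPH and 400 uM selenite (final). A fall in initial NADPH fluorescence relative to background marked substrate behaviour.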
row,Structure (SMILES),Potency
1,CC(C)NCC(O)COc1cccc2ccccc12 (centres undefined),inactive
2,Fc1ccc(C(OCCCc2cnc[nH]2)c2ccc(F)cc2)cc1,inactive
3,CC(N)C(=O)OC(C)(C)Cc1ccc(Cl)cc1 (centres undefined),inactive
4,CCOC(=O)N1CCN(/[N+]([O-])=N/Oc2ccc([N+](=O)[O-])cc2[N+](=O)[O-])CC1,inactive
5,CCCCN1CCC(n2c(=O)[nH]c3ccccc32)CC1,inactive
6,O=c1[nH]c2cc([N+](=O)[O-])c([N+](=O)[O-])cc2[nH]c1=O,inactive
7,O=C(CCCCCN1CCN(c2ccccc2-c2ccccc2)CC1)NC1CCCc2ccccc21 (centres undefined),inactive
8,O=P(O)(O)C(Cl)(Cl)P(=O)(O)O,inactive
9,OCC1O[C@H]([S-])[C@H](O)[C@@H](O)[C@@H]1O.[Au+] (some centres undefined),inactive
10,N#C/C(=C\c1ccc(O)c(O)c1)C(=O)NCc1ccccc1,inactive
11,C=C[C@H]1CN2CC[C@@H]1C[C@@H]2[C@@H](O)c1ccnc2ccc(OC)cc12,inactive

# Biological target: Thioredoxin reductase 1, cytoplasmic (Rattus norvegicus) (UniProt O89049)
# Experiment: qHTS Assay for Inhibitors of Mammalian Selenoprotein Thioredoxin Reductase 1 (TrxR1) (AID 488773); further: nearly all actives have a fitted effect of over 40% in size; further: potency means the concentration at half of the fitted maximal effect
# Conditions: purified TrxR1 enzyme activity; Potency: inhibition; series mostly up to 57.1 µM
# How it was run: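 Steps: enzyme (90 nM) plus NADPH (400 uM final), 5 min at ~22 deg C; compound added, 15 min; selenite (400 uM final) added; fluorescence followed for 8 min. Concentration-response curves derived from the normalized delta values.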
row,Structure (SMILES),Potency
1,Nc1nc(SCc2ccc([N+](=O)[O-])cc2)c2ncn([C@@H]3O[C@H](CO)[C@@H](O)[C@H]3O)c2n1,inactive
2,CCCCCCCCc1ccc(-c2ccc(C(=O)O)cc2)cc1,inactive
3,O=C(O)CC1CCCc2ccccc2C1O (centres undefined),inactive
4,CCCCCC(O)c1cccc(OCc2ccc3ccccc3n2)c1 (centres undefined),inactive
5,CC1OC1P(=O)(O)O (centres undefined),inactive
6,Fc1cccc(/C=N/N=C/c2cccc(F)c2)c1,inactive
7,C#CCN1C(C)=C(C(=O)OC)C(c2cccc([N+](=O)[O-])c2)C(C(=O)OCC)=C1C (centres undefined),inactive
8,NC(=O)C1=CN(C2OC(COP(=O)(O)OP(=O)(O)OC[C@H]3O[C@@H](n4cnc5c(N)ncnc54)[C@H](OP(=O)(O)O)[C@@H]3O)C(O)C2O)C=CC1 (some centres undefined),inactive
9,Cc1nc2sccn2c(=O)c1CCN1CCC(=C(c2ccccc2)c2ccc(F)cc2)CC1,inactive
10,NCCSSCCN,inactive
11,NO,inactive
12,NCCCCCCCCCCN,inactive
13,COc1ccccc1N1CCN(CCN(C(=O)c2ccc(I)cc2)c2ccccn2)CC1,inactive
14,O=C(O)CCCC[C@@H]1CCSS1,inactive
15,NC(=O)C(=O)O,inactive
16,N=C(N)SCCc1ccc(CCSC(=N)N)cc1,inactive
17,NCC1OC(O[C@H]2[C@H](O)[C@@H](OC3C(O)C(N)CC(N)C3OC3OC(CO)C(O)C(O)C3N)O[C@@H]2CO)C(N)C(O)C1O (some centres undefined),inactive
18,CC(=O)N[C@H](C(=O)O)C(C)(C)SN=O,inactive
19,CN1C2CCC1CC(OC(=O)C(O)c1ccccc1)C2 (centres undefined),inactive
20,CNc1ncnc2c1ncn2[C@@H]1O[C@H](CO)[C@@H](O)[C@H]1O,inactive
21,CC[C@@H](C)[C@H]1O[C@]2(CC[C@H]1C)C[C@@H]1C[C@@H](CC=C(C)[C@@H](O[C@H]3C[C@H](OC)[C@@H](O[C@H]4C[C@H](OC)[C@@H](O)[C@H](C)O4)[C@H](C)O3)[C@@H](C)C=CC=C3CO[C@@H]4[C@H](O)C(C)=C[C@@H](C(=O)O1)[C@]34O)O2,inactive
22,NC[C@@H]1O[C@H](C23CC4CC(CC(C4)C2)C3)Cc2c1ccc(O)c2O,inactive
23,CCN(CC)c1ncnc2c1ncn2[C@@H]1O[C@H](COP(=O)(O)OP(=O)(O)C(Br)(Br)P(=O)(O)O)[C@@H](O)[C@H]1O,inactive
24,CCCCCCCCCCCCCCCC(=O)NCC(COP(=O)([O-])OCC[N+](C)(C)C)OCC (centres undefined),inactive
25,CN1CCC[C@H]1c1cccnc1,inactive
26,Cn1ncc(S(=O)(=O)Cc2ccccc2)c(Br)c1=O,947 nM (active)
27,N#C/C(=C\c1c[nH]c2ccccc12)C(=O)c1ccc(O)c(O)c1,inactive
28,O=C(O)[C@@H]1C[C@H](C(=O)O)N1,inactive

# Biological target: Flap endonuclease 1 (Homo sapiens) (UniProt P39748)
# Sequence (P39748 whole entry, looked up): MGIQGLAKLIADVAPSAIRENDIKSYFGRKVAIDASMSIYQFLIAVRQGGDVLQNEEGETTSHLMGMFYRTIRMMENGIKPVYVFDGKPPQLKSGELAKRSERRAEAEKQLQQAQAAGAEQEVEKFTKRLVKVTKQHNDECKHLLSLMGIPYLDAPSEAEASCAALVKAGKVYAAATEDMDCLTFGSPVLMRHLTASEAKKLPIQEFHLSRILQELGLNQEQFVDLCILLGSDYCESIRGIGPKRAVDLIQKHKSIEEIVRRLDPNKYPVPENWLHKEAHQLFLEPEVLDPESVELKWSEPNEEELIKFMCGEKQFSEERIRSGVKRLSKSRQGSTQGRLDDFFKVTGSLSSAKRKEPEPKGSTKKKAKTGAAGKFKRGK
# Experiment: qHTS Validation Assay for the Inhibitors of Human Flap endonuclease 1 (FEN1) (AID 488816); further: potency means the concentration at half of the fitted maximal effect
# Conditions: FEN1 nuclease activity, fluorogenic DNA substrate; series mostly up to 57.1 µM
# How it was run: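 Human FEN1 (10 nM) preincubated 15 min at room temperature with compounds, then flap DNA substrate added at 50 nM final. Fluorescence read at 0 and 15 min; concentration-response fitted with four-parameter Hill equation.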
row,Structure (SMILES),Potency
1,Nc1nc(SCc2ccc([N+](=O)[O-])cc2)c2ncn([C@@H]3O[C@H](CO)[C@@H](O)[C@H]3O)c2n1,inactive
2,Fc1ccc(C(OCCCc2cnc[nH]2)c2ccc(F)cc2)cc1,inactive
3,CCCCCCCCc1ccc(-c2ccc(C(=O)O)cc2)cc1,inactive
4,O=C(O)CC1CCCc2ccccc2C1O (centres undefined),inactive
5,CCCCCC(O)c1cccc(OCc2ccc3ccccc3n2)c1 (centres undefined),inactive
6,CC1OC1P(=O)(O)O (centres undefined),inactive
7,Fc1cccc(/C=N/N=C/c2cccc(F)c2)c1,inactive
8,C#CCN1C(C)=C(C(=O)OC)C(c2cccc([N+](=O)[O-])c2)C(C(=O)OCC)=C1C (centres undefined),inactive
9,NC(=O)C1=CN(C2OC(COP(=O)(O)OP(=O)(O)OC[C@H]3O[C@@H](n4cnc5c(N)ncnc54)[C@H](OP(=O)(O)O)[C@@H]3O)C(O)C2O)C=CC1 (some centres undefined),inactive
10,Cc1nc2sccn2c(=O)c1CCN1CCC(=C(c2ccccc2)c2ccc(F)cc2)CC1,inactive
11,NCCSSCCN,inactive
12,CCOC(=O)N1CCN(/[N+]([O-])=N/Oc2ccc([N+](=O)[O-])cc2[N+](=O)[O-])CC1,inactive
13,CCCCN1CCC(n2c(=O)[nH]c3ccccc32)CC1,inactive
14,NO,inactive
15,NCCCCCCCCCCN,inactive
16,COc1ccccc1N1CCN(CCN(C(=O)c2ccc(I)cc2)c2ccccn2)CC1,inactive
17,O=C(O)CCCC[C@@H]1CCSS1,inactive
18,NC(=O)C(=O)O,inactive

row,Structure (SMILES),Potency
1,N=C(N)SCCc1ccc(CCSC(=N)N)cc1,inactive
2,NCC1OC(O[C@H]2[C@H](O)[C@@H](OC3C(O)C(N)CC(N)C3OC3OC(CO)C(O)C(O)C3N)O[C@@H]2CO)C(N)C(O)C1O (some centres undefined),inactive
3,O=C(CCCCCN1CCN(c2ccccc2-c2ccccc2)CC1)NC1CCCc2ccccc21 (centres undefined),inactive
4,CC(=O)N[C@H](C(=O)O)C(C)(C)SN=O,inactive
5,O=P(O)(O)C(Cl)(Cl)P(=O)(O)O,inactive
6,CN1C2CCC1CC(OC(=O)C(O)c1ccccc1)C2 (centres undefined),inactive
7,CNc1ncnc2c1ncn2[C@@H]1O[C@H](CO)[C@@H](O)[C@H]1O,inactive
8,CC[C@@H](C)[C@H]1O[C@]2(CC[C@H]1C)C[C@@H]1C[C@@H](CC=C(C)[C@@H](O[C@H]3C[C@H](OC)[C@@H](O[C@H]4C[C@H](OC)[C@@H](O)[C@H](C)O4)[C@H](C)O3)[C@@H](C)C=CC=C3CO[C@@H]4[C@H](O)C(C)=C[C@@H](C(=O)O1)[C@]34O)O2,inactive
9,NC[C@@H]1O[C@H](C23CC4CC(CC(C4)C2)C3)Cc2c1ccc(O)c2O,inactive
10,OCC1O[C@H]([S-])[C@H](O)[C@@H](O)[C@@H]1O.[Au+] (some centres undefined),1500 nM (active)
11,CCN(CC)c1ncnc2c1ncn2[C@@H]1O[C@H](COP(=O)(O)OP(=O)(O)C(Br)(Br)P(=O)(O)O)[C@@H](O)[C@H]1O,inactive
12,CCCCCCCCCCCCCCCC(=O)NCC(COP(=O)([O-])OCC[N+](C)(C)C)OCC (centres undefined),inactive
13,CN1CCC[C@H]1c1cccnc1,inactive
14,Cn1ncc(S(=O)(=O)Cc2ccccc2)c(Br)c1=O,inactive
15,N#C/C(=C\c1ccc(O)c(O)c1)C(=O)NCc1ccccc1,inactive
16,N#C/C(=C\c1c[nH]c2ccccc12)C(=O)c1ccc(O)c(O)c1,4230 nM (active)
17,O=C(O)[C@@H]1C[C@H](C(=O)O)N1,inactive

# — PubChem BioAssay (NCATS)
